# Data reported in PubChem BioAssay AID1159580 (chemical genetic matrix, 2015).
# Several values for one entry are separate records, joined by “and”; a condition that tells them apart may be missing. Identical values can stand only once. Hit rate of the full screen: of about 5,500 compounds, about 2,000 (36%) were called active. Inconclusive results (about 18%) are left out. No stated cut-off is given here; in the data, active means normalized growth mostly below about 0.91 (no sharp cut-off); inconclusive means no clear call, values can overlap the other calls; inactive means mostly above about 0.92. Some of the results follow.
# Test: chemical genetic growth profiling, strain panel (AID 1159580);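 further: tested at 20 µM; growth read once vehicle control cultures reached saturation at 30 °C; 1 = growth at the plate median or of vehicle wells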
# Conditions: S. cerevisiae deletion strains, growth OD
smiles,measurement,setting,value
Cc1c(OCC(F)(F)F)ccnc1CS(=O)c1nc2ccccc2[nH]1 (stereo not given),normalized growth,"locus YAL013W, strain DEP1, stronger effect = lower value",0.992 (inactive)
same,normalized growth,"locus YAL021C, strain ccr4, stronger effect = lower value",1.01 (inactive)
same,normalized growth,"locus YAL026C, strain drs2, stronger effect = lower value",1.02 (inactive)
same,normalized growth,"locus YAL030W, strain snc1, stronger effect = lower value",1.03 (inactive)
same,normalized growth,"locus YAL040C, strain CLN3, stronger effect = lower value",0.959 (inactive)
same,normalized growth,"locus YBL061C, strain skt5, stronger effect = lower value",1.02 (inactive)
same,normalized growth,"locus YBR009C, strain hhf1, stronger effect = lower value",1.02 (inactive)
same,normalized growth,"locus YBR021W, strain FUR4, stronger effect = lower value",0.948 (inactive)
same,normalized growth,"locus YBR023C, strain chs3, stronger effect = lower value",1.02 (inactive)
same,normalized growth,"locus YBR171W, strain sec66, stronger effect = lower value",1.02 (inactive)
same,normalized growth,"locus YBR229C, strain ROT2, stronger effect = lower value",0.982 (inactive)
same,normalized growth,"locus YBR231C, strain swc5, stronger effect = lower value",1.05 (inactive)
same,normalized growth,"locus YBR279W, strain paf1, stronger effect = lower value",1 (inactive)
same,normalized growth,"locus YCL011C, strain gbp2, stronger effect = lower value",1.01 (inactive)
same,normalized growth,"locus YCL016C, strain dcc1, stronger effect = lower value",1.01 (inactive)
same,normalized growth,"locus YCL029C, strain bik1, stronger effect = lower value",0.971 (inactive)
same,normalized growth,"locus YCL061C, strain MRC1 (second series), stronger effect = lower value",0.997 (inactive)
same,normalized growth,"locus YCL061C, strain MRC1, stronger effect = lower value",1.02 (inactive)
same,normalized growth,"locus YCL069W, strain vba3, stronger effect = lower value",1 (inactive)
same,normalized growth,"locus YCR088W, strain abp1, stronger effect = lower value",1.01 (inactive)
same,normalized growth,"locus YDL005C, strain med2, stronger effect = lower value",1.02 (inactive)
same,normalized growth,"locus YDL035C, strain GPR1, stronger effect = lower value",0.997 (inactive)
same,normalized growth,"locus YDL040C, strain nat1, stronger effect = lower value",1.03 (inactive)
same,normalized growth,"locus YDL074C, strain BRE1, stronger effect = lower value",0.937 (inactive)
same,normalized growth,"locus YDL101C, strain DUN1, stronger effect = lower value",0.959 (inactive)
same,normalized growth,"locus YDL134C, strain PPH21, stronger effect = lower value",0.997 (inactive)
same,normalized growth,"locus YDL185W, strain tfp1, stronger effect = lower value",0.98 (inactive)
same,normalized growth,"locus YDL192W, strain arf1, stronger effect = lower value",0.977 (inactive)
same,normalized growth,"locus YDR001C, strain nth1, stronger effect = lower value",1.01 (inactive)
same,normalized growth,"locus YDR069C, strain doa4, stronger effect = lower value",1.01 (inactive)
same,normalized growth,"locus YDR101C, strain arx1, stronger effect = lower value",0.985 (inactive)
same,normalized growth,"locus YDR137W, strain rgp1, stronger effect = lower value",1.01 (inactive)
same,normalized growth,"locus YDR150W, strain NUM1, stronger effect = lower value",0.996 (inactive)
same,normalized growth,"locus YDR159W, strain sac3, stronger effect = lower value",1.02 (inactive)
same,normalized growth,"locus YDR162C, strain NBP2, stronger effect = lower value",0.976 (inactive)
same,normalized growth,"locus YDR195W, strain ref2",1.02 (inactive)
same,normalized growth,"locus YDR297W, strain sur2, stronger effect = lower value",1.02 (inactive)
same,normalized growth,"locus YDR318W, strain mcm21, stronger effect = lower value",0.959 (inactive)
same,normalized growth,"locus YDR334W, strain swr1, stronger effect = lower value",1.01 (inactive)
same,normalized growth,"locus YDR335W, strain msn5, stronger effect = lower value",1.01 (inactive)
same,normalized growth,"locus YDR363W, strain ESC2, stronger effect = lower value",0.933 (inactive)
same,normalized growth,"locus YDR388W, stronger effect = lower value",0.987 (inactive)
same,normalized growth,"locus YDR392W, strain spt3, stronger effect = lower value",1.03 (inactive)
same,normalized growth,"locus YDR502C, strain sam2, stronger effect = lower value",0.94 (inactive)
same,normalized growth,"locus YEL003W, strain gim4, stronger effect = lower value",1.03 (inactive)
same,normalized growth,"locus YEL037C, strain rad23, stronger effect = lower value",1.01 (inactive)
same,normalized growth,"locus YEL061C, strain CIN8 (second series), stronger effect = lower value",1.03 (inactive)
same,normalized growth,"locus YEL061C, strain CIN8, stronger effect = lower value",0.999 (inactive)
same,normalized growth,"locus YER002W, strain NOP16, stronger effect = lower value",1.02 (inactive)
same,normalized growth,"locus YER015W, strain faa2, stronger effect = lower value",1.02 (inactive)
same,normalized growth,"locus YER016W, strain bim1, stronger effect = lower value",1.03 (inactive)
same,normalized growth,"locus YER110C, stronger effect = lower value",0.969 (inactive)
same,normalized growth,"locus YER111C, strain swi4, stronger effect = lower value",1.01 (inactive)
same,normalized growth,"locus YER155C, strain BEM2 (second series), stronger effect = lower value",1.01 (inactive)
same,normalized growth,"locus YER155C, strain BEM2, stronger effect = lower value",0.988 (inactive)
same,normalized growth,"locus YER167W, strain BCK2, stronger effect = lower value",0.987 (inactive)
same,normalized growth,"locus YFR010W, strain ubp6, stronger effect = lower value",1.02 (inactive)
same,normalized growth,"locus YGL078C, strain dbp3, stronger effect = lower value",0.898 (active)
same,normalized growth,"locus YGL086W, strain mad1, stronger effect = lower value",0.987 (inactive)
same,normalized growth,"locus YGL167C, strain pmr1, stronger effect = lower value",1.03 (inactive)
same,normalized growth,"locus YGL173C, strain kem1, stronger effect = lower value",1.04 (inactive)
same,normalized growth,"locus YGL227W, strain vid30, stronger effect = lower value",1.02 (inactive)
same,normalized growth,"locus YGL240W, strain doc1, stronger effect = lower value",1.02 (inactive)
same,normalized growth,"locus YGL248W, strain PDE1, stronger effect = lower value",0.988 (inactive)
same,normalized growth,"locus YGL253W, strain hxk2, stronger effect = lower value",1.01 (inactive)
same,normalized growth,"locus YGR078C, strain PAC10, stronger effect = lower value",0.945 (inactive)
same,normalized growth,"locus YGR135W, strain pre9, stronger effect = lower value",0.944 (inactive)
same,normalized growth,"locus YGR229C, strain SMI1, stronger effect = lower value",0.951 (inactive)
same,normalized growth,"locus YGR252W, strain gcn5, stronger effect = lower value",0.943 (inactive)
same,normalized growth,"locus YHR013C, strain ard1, stronger effect = lower value",0.999 (inactive)
same,normalized growth,"locus YHR027C, strain rpn1, stronger effect = lower value",1.01 (inactive)
same,normalized growth,"locus YHR030C, strain SLT2, stronger effect = lower value",0.996 (inactive) and 0.482 (active)
same,normalized growth,"locus YHR079C, strain IRE1 (second series), stronger effect = lower value",0.976 (inactive)
same,normalized growth,"locus YHR079C, strain IRE1, stronger effect = lower value",0.632 (active)
same,normalized growth,"locus YHR094C, strain hxt1, stronger effect = lower value",0.994 (inactive)
same,normalized growth,"locus YHR129C, strain ARP1, stronger effect = lower value",0.991 (inactive)
same,normalized growth,"locus YHR142W, strain chs7, stronger effect = lower value",1.02 (inactive)
same,normalized growth,"locus YHR200W, strain rpn10, stronger effect = lower value",0.963 (inactive)
same,normalized growth,"locus YIL066C, strain RNR3, stronger effect = lower value",0.975 (inactive)
same,normalized growth,"locus YIL073C, strain SPO22, stronger effect = lower value",1.04 (inactive)
same,normalized growth,"locus YIL125W, strain kgd1, stronger effect = lower value",0.952 (inactive)
same,normalized growth,"locus YIR030C, strain dcg1, stronger effect = lower value",0.995 (inactive)
same,normalized growth,"locus YJL092W, strain hpr5, stronger effect = lower value",1.01 (inactive)
same,normalized growth,"locus YJL095W, strain BCK1 (second series), stronger effect = lower value",1.02 (inactive)
same,normalized growth,"locus YJL095W, strain BCK1, stronger effect = lower value",0.937 (inactive) and 0.468 (active)
same,normalized growth,"locus YJL115W, strain asf1, stronger effect = lower value",1.03 (inactive)
same,normalized growth,"locus YJL129C, strain trk1, stronger effect = lower value",1.04 (inactive)
same,normalized growth,"locus YJL134W, strain LCB3, stronger effect = lower value",1 (inactive)
same,normalized growth,"locus YJL154C, strain vps35, stronger effect = lower value",1.01 (inactive)
same,normalized growth,"locus YJL164C, strain tpk1, stronger effect = lower value",1.02 (inactive)
same,normalized growth,"locus YJL166W, strain qcr8, stronger effect = lower value",1.03 (inactive)
same,normalized growth,"locus YJL168C, strain set2, stronger effect = lower value",0.982 (inactive)
same,normalized growth,"locus YJL187C, strain SWE1 (second series), stronger effect = lower value",0.951 (inactive)
same,normalized growth,"locus YJR043C, strain POL32, stronger effect = lower value",0.979 (inactive)
same,normalized growth,"locus YJR066W, strain TOR1, stronger effect = lower value",0.767 (active)
